Experimental data: PubChem BioAssay (NCI)
Compounds without any hit were thinned out: in the full panel of roughly 83,000, 20% have a hit.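 In brief: 96-well plates, 48 h treatment, single concentration, percent growth endpoint.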 Calls of active or inactive are those of the source. The calls were made as follows: active = growth percent below 10; inactive = the rest.

The compounds below were run on HL-60(TB) leukemia (assay: NCI-60 one-dose screen, 48 h (100 = growth as untreated, 0 = no growth, -100 = all killed)). Settings: 10 µM unless noted.

Compound | growth
CS(=O)(=O)c1nccc(-c2c(-c3cccc(OCc4ccc(F)cc4)c3)nc3sccn23)n1 | 43.7% (inactive)
CC(C)(C)n1cc(-c2ccnc(NCCNS(=O)(=O)c3ccccc3)c2)c(-c2cccc(O)c2)n1 | 45% (inactive)
Oc1c(N=Nc2nn[nH]n2)ccc2ccccc12 | 98.2% (inactive)
CCN=C1C=CC(=C(c2ccc(N(C)C)cc2)c2ccc(N(C)C)cc2)c2ccccc21 | -9.26% (active)
CC(C)(C)NCCC(O)c1cc(C(F)(F)F)nc2c(C(F)(F)F)cccc12 (stereo not given) | 73.5% (inactive)
Oc1ccc(CCC2CCNc3ccccc32)cc1 (stereo not given) | 86.9% (inactive)
c1ccn2nnnc2c1 | 116% (inactive)
C/C(=C\c1csc(C)n1)[C@@H]1C[C@@H]2O[C@]2(C)CCC[C@H](C)[C@H](O)[C@@H](C)C(=O)C(C)(C)[C@@H](O)CC(=O)N1 | 0.771% (active)
CN1CCN(c2nc(NCCNc3ccnc4cc(Cl)ccc34)c3ccccc3n2)CC1 | -63.3% (active)
CCCC1(c2ccccc2)NC(=O)NC1=O (stereo not given) | 144% (inactive)
N#C/C(=C\c1cccc2cnccc12)n1nnc2cccc(F)c21 | 1.65% (active)
Nc1c(C(=O)Nc2cccc3ccncc23)sc2nc3c(cc12)C(=O)CCC3 | 14.7% (inactive)
O=C1Nc2ccccc2/C1=C\c1c(-c2ccccc2)nc2ccccn12 | -10.7% (active)
O=C1CC(c2ccc3c(c2)OCO3)Nc2ccccc21 (stereo not given) | 0.897% (active)
CNCCCOc1c(Br)cc(CCNC(=O)/C(Cc2cc(Br)c(OC)c(Br)c2)=N/O)cc1Br | -57.1% (active)
